Compound activity: PubChem BioAssay, National Center for Advancing Translational Sciences (NCATS)
SARS PLP yeast: qHTS of Yeast-based Assay for SARS-CoV PLP; 330,000 tested, 0.19% active; Potency, µM (highest dose often 32.9 µM), for inactives: at the highest dose activity, positive = growth rescue, hits mostly activators; AID 485353, 2010; S. cerevisiae expressing SARS-CoV PLpro, growth rescue; calls by dose curve; note: potency is the fitted concentration of half-maximal effect; 0% is about no effect; nearly all actives have a fitted effect of over 55% in size
AmpC inh no detg: qHTS Inhibitors of AmpC Beta-Lactamase (assay without detergent) | P00811 | AmpC nitrocefin hydrolysis, absorbance 480 nm, 0.0001% Triton | Potency, µM (top dose mostly 57.1 µM), for inactives: at the highest dose activity change, negative = inhibition, actives largely listed as inhibitors | 330,000 tested, 0.52% active | AID 485341, 2010;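 note: potency is the fitted concentration of half-maximal effect; plate controls were no compound for no effect and no enzyme for full effect; nearly all actives have a fitted effect of over 20% in size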
Target sequence (P00811 whole entry, looked up): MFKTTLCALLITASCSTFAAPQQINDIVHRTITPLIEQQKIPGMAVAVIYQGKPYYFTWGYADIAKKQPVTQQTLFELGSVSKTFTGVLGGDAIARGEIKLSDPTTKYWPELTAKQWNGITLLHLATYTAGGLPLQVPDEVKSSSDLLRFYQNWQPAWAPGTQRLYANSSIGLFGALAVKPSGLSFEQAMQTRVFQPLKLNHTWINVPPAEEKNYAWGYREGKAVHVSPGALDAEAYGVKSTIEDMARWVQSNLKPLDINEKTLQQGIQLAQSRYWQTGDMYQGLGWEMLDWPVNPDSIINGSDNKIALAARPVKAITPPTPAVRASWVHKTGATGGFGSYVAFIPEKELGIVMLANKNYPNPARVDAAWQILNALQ
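20 mM phosphate pH 7.0 + 0.01% (detergent screen) or 0.0001% Triton X-100; 5.3 nM AmpC reagent; cpd preinc 15 min RT; nitrocefin (800 uM stock) to start; A480 q20 s × 4 min; Activity was normalised to no-enzyme and no-compound control wells.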
NS1 function inh: qHTS Assay for Inhibitors of Influenza NS1 Protein Function; AID 2326, 2010; 270,000 tested, 0.4% active; Potency, µM (doses to about 46.1 µM), inactives show at the highest dose activity, positive = more growth; calls by dose curve; note: potency is the fitted concentration of half-maximal effect; actives are rising curves; nearly all actives have a fitted effect of over 50% in size
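Read-out: OD600 growth recovery of NS1-expressing budding yeast. Cells grown overnight at 30C in -URA glucose medium, washed, resuspended and diluted 1:100 in 2% galactose assay medium, pH 6.0. Same strain lacking NS1 served as positive control.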
Giardia FBPA inh: qHTS Assay for Inhibitors of Fructose-1,6-bisphosphate Aldolase from Giardia Lamblia | Potency, µM (top dose mostly 59.6 µM), for the others: at the top dose activity, negative = inhibition, hits mostly inhibitors | purified Giardia FBPA | 290,000 tested, 0.71% active | AID 2451, 2010 | A8B2U2; note: potency is the fitted concentration of half-maximal effect; % is set by controls: 0 for no effect and ±100 for the full control effect; nearly all actives have a fitted effect of over 55% in size
Target sequence (A8B2U2 whole entry, looked up): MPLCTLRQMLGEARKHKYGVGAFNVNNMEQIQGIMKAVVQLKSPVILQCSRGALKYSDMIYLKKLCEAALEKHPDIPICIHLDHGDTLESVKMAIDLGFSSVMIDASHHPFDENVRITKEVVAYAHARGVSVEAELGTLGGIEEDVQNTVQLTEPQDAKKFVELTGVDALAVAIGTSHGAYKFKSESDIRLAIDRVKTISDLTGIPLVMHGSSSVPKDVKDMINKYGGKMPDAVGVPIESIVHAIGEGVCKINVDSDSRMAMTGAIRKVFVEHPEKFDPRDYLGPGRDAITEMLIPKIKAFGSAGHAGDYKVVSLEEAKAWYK
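Giardia FBPA (40 nM reagent) was preincubated 10 min at RT with compound (up to 57.5 uM final), then substrate plus GAPDH/TPI/NAD/arsenate coupling system with diaphorase/resazurin was added; resorufin fluorescence (525/598 nm) was read after 20 min.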
AmpC detergent: qHTS Inhibitors of AmpC Beta-Lactamase (assay with detergent) | AID 485294, 2010 | P00811 | AmpC hydrolysis of nitrocefin, absorbance 480 nm, 0.01% Triton | Potency, µM (titrated, usually from 114 µM), inactives show at the highest dose activity change, negative = inhibition, most hits filed as inhibitors | 370,000 tested, 0.041% active;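 note: potency is the fitted concentration of half-maximal effect; 0% = no-compound wells and -100% = no-enzyme wells; nearly all actives have a fitted effect of over 25% in size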
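AmpC (5.3 nM in the dispensed reagent) in 20 mM phosphate pH 7.0 with 0.01% (detergent screen) or 0.0001% Triton X-100 was preincubated with compounds for 15 min at room temperature. Nitrocefin was then added from an 800 uM solution, and hydrolysis was followed at 480 nm.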
Flu NS1 inh: Assay for Inhibitors of Influenza NS1 Protein Function: Hit Validation; shares compounds with NS1 function inh; influenza NS1 function cell assay, 15-point titration; activity change, negative = inhibition, % at 32.9 µM; 1,400 tested, under 10 active; calls by dose curve; note: 0% is about no effect
PR8 titer: Assay for Inhibitors of Influenza NS1 Protein Function: Influenza virus replication assay in MDCK cells infected with virus A/PR/8/34 | shares compounds with NS1 function inh | MDCK infected influenza A/PR/8/34, virus titer TCID50; hits give low values | virus titer (log TCID50), log10 TCID50 at 5 µM | 95 tested, 30% active | AID 504647, 2011; call rule not given here
Active calls of the source: *; u = inconclusive; x = not tested or not shown. This is a sample that favours compounds with a hit; in the whole collection about 1.4% have one here. Unless noted, calls come from the whole dose curve; as a rule, active = well fitted curve in the direction sought with a large enough effect; inconclusive = small, poorly fitted or top-dose-only effect, or another doubt; inactive = no such curve, though single readings can be large; an effect the other way counts as inactive or inconclusive.

SMILES	SARS PLP yeast	AmpC inh no detg	NS1 function inh	Giardia FBPA inh	AmpC detergent	Flu NS1 inh	others
Cc1ccc(C2(C)NC(=O)N(CC(=O)NCCC3=CCCCC3)C2=O)cc1 (stereo not given)	9%	14%	11µM*	5%	3%	14
CCCCC(c1nnnn1Cc1ccco1)N1CCN(c2nc3ccccc3s2)CC1 (stereo not given)	-9%	7%	-128%	-1%	-14%	x
COC(=O)c1cc(NC(=O)c2cc(C(C)(C)C)nn2Cc2ccc(F)cc2)ccc1N1CCOCC1	-3%	177%	u	-14%	19%	-5
COC(CNC(=O)C1CCCN(S(=O)(=O)c2c(C)noc2/C=C/c2cccs2)C1)OC (stereo not given)	4%	220%	x	2%	1%	x
Cc1ccc(-c2csc(NC(=O)c3cccc([N+](=O)[O-])c3)n2)cc1	7%	-15%	5µM*	1%	-5%	1
CCOC(=O)C1CCN(Cc2ccc(OC)cc2OC)CC1	3%	-13%	0%	u	6%	x
O=C(NC(=S)N1CCCCC1)c1cccnc1	3%	-24%	-6%	u	-8%	x
Fc1ccc(Cn2nnnc2CN2CCC(n3nnc4cc(C(F)(F)F)ccc43)CC2)cc1	1%	-20%	5µM*	-6%	-11%	u
O=C(Nc1nnc(C2=COCCO2)o1)c1ccc(Br)cc1	-8%	-33%	-88%	x	-4%	x
CC(C)NC(=O)c1cccc(NC(=O)CC2SC(N3CCCCC3)=NC2=O)c1 (stereo not given)	0%	-14%	x	x	u	x
c1ccc(C(c2nnnn2Cc2ccco2)N2CCN(c3nc4ccccc4s3)CC2)cc1 (stereo not given)	13%	8%	13µM*	-1%	4%	-19
CC1(c2ccc(Cl)cc2)NC(=O)N(CC(=O)NCCC2=CCCCC2)C1=O (stereo not given)	3%	-4%	x	x	u	x
CCOC(=O)C1=C(c2ccccc2)NC(SCC(=O)Nc2ccccc2C)=C(C#N)C1c1ccco1 (stereo not given)	0%	-42%	11µM*	-5%	-6%	u
O=C(CCCCCNc1nc(=S)[nH]c2ccccc12)NCCc1ccc(Cl)cc1	3%	20µM*	3%	7%	-5%	x
COc1ccc(NC(=O)CCc2c(C)nc3c(c2C)c(=O)n(C)c(=O)n3C)c(OC)c1	x	x	x	x	17%	x
O=C(CCn1cnc(-c2ccccc2)c1-c1ccccc1)N/N=C/c1ccc(O)cc1	8%	-27%	-12%	-6%	-10%	x
O=C1C2CCCN2C(c2cccnc2)N1c1cccc(Cl)c1 (stereo not given)	2%	-9%	3.5µM*	1%	u	-9
CC(C)CCNC(=O)Cc1ccc(Nc2nc(=S)[nH]c3ccccc23)cc1	-2%	16µM*	-10%	0%	3%	x
CCCCCC(=O)NNC1=NCC(Cc2ccccc2)S1 (stereo not given)	0%	1%	x	5%	-7%	x
CCOC(=O)C1=C(C)Nc2nc(SCC)[nH]c(=O)c2C1c1ccncc1 (stereo not given)	9%	31%	u	2%	-3%	-15
CC1=NN=C(c2ccc(N)cc2)c2cc3c(cc2C1)OCO3	x	19%	35µM*	u	-3%	11
N#Cc1c(-c2ccccc2)cc(-c2ccc3c(c2)OCO3)[nH]c1=O	-2%	-6%	x	x	u	x
Cc1ccnc2nc(C(=O)Nc3nnc(-c4ccc(Cl)cc4)o3)nn12	-3%	-18%	x	u	1%	x
COC(=O)Cc1cc(=O)n(-c2ccccc2)[nH]1	3%	-18%	8.9µM*	-9%	u	37
CCOC(=O)C1CCN(C(=O)CN(c2cc(OC)ccc2OC)S(=O)(=O)c2ccccc2)CC1	-2%	92%	-10%	-2%	u	x
SMILES	SARS PLP yeast	AmpC inh no detg	NS1 function inh	Giardia FBPA inh	AmpC detergent	Flu NS1 inh	others
CCn1cc(C(=O)NC(C)CCc2ccccc2)c(=O)c2cc(S(=O)(=O)N(C)C)ccc21 (stereo not given)	1%	149%	-5%	7%	1%	x
Cc1[nH]n(-c2ccc(F)cc2)c(=O)c1/C=N/c1sc2c(c1C#N)CCCC2	-1%	-20%	1%	-2%	1%	x
C1=C(CCNC2=NCCCCC2)CCCC1	17%	1%	20µM*	29%	13%	-11
CCC(CC)NCc1ccc(OC)cc1OC	3%	2%	u	0%	u	-13
O=c1c2ccccc2[nH]c(=S)n1CCN1CCCCC1	2%	-21%	4%	-26%	-4%	x
COC(=O)c1nc2n(n1)C(c1cccc(Cl)c1)C(C(=O)Nc1ccccc1OC)=C(C)N2 (stereo not given)	x	x	x	x	-1%	x
O=C(N/N=C/c1ccc(N2CCOCC2)s1)c1ccc(NS(=O)(=O)c2cccs2)cc1	0%	-23%	10µM*	6%	1%	36
CCC(=O)N1CCN(c2nc(-c3ccc(Cl)cc3)cs2)CC1	-33%	126%	4%	-9%	-6%	x
O=C(N/N=C/c1ccc(O)cc1)c1cccc(C(F)(F)F)c1	u	-19%	-9%	3%	2%	x
CCC(=O)N1CCC2(CC1)Oc1ccc(Cl)cc1C(=O)C21CC(c2ccccc2)=NO1 (stereo not given)	0%	150%	u	-3%	1%	u
Cn1cccc1C(=O)NC(=O)COC(=O)c1ccc(S(C)(=O)=O)cc1	-4%	-5%	x	x	x	x
c1cc(N2CCCC2)ccc1C(c1nnnn1C1CCCCC1)N1CCOCC1 (stereo not given)	0%	107%	11µM*	-7%	u	5
Cc1ccc(C2N(c3ccc(F)cc3)C(=O)C3CCCN32)cc1 (stereo not given)	3%	0%	1.8µM*	3%	-9%	-9
CCCc1nc(Cl)c(C#N)c2c1CCCC2	12%	-8%	5%	8%	4%	x
COC(=O)C1=C(C)N2C(=O)CSC2=NC1c1ccc2c(c1)OCO2 (stereo not given)	-7%	-14%	13µM*	1%	-4%	31
COc1ccc(-c2nnc(SC(C(=O)c3c[nH]c4ccccc34)c3ccccc3)n2N)cc1OC (stereo not given)	11%	93%	20µM*	-11%	-17%	u
COCc1cc(CN2CCCC2)c(O)c2ncccc12	0%	64%	0.71µM*	u	-4%	u
